High-throughput results deposited in PubChem by several laboratories.
Most compounds without a hit are left out; they make up all but 2.3% or so of the library.
TPT1 inh – C. albicans TPT1 enzyme inhibition; recombinant caTPT1, FP RNA substrate dephosphorylation; inhibition, % at 5 µM; hit rate 0.81% among 300,000;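 active means inhibition above the mean of all tested compounds plus 3 SD, set per screening campaign, cut at about 24% in these data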
IDE inh – inhibitors of human insulin-degrading enzyme in cells; hit rate 0.41% among 320,000; inhibition, % at 5.59 µM; P14735; HEK cells, FAbetaB cleavage, fluorescence polarization; AID 434962;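 active means percent inhibition above the average of all tested compounds plus 3 SD, set per screening campaign, cut at about 16% in these data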;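 further: IDE supplied by intact live HEK cells; FP after avidin binding of uncleaved biotin substrate so inhibition keeps polarization high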
IDE cell activ – boosts human insulin-degrading enzyme activity in HEK cells | P14735 | FAbeta-B cleavage, fluorescence polarization; 0% vehicle, 100% cell-free pure enzyme wells | activation, % at 5.96 µM | hit rate 0.073% among 340,000 | AID 493087;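 active means activation above the mean of all tested compounds plus 3 SD, set per screening campaign, cut at about 17% in these data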
Calb FLC – C. albicans growth modulation with fluconazole. C. albicans CaCi-2 (fluconazole-resistant clinical isolate) + fluconazole, Alamar Blue growth, 48 h. growth inhibition, % (test concentration not listed). hit rate 0.57% among 300,000. AID 1979;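 active means growth inhibition above about 58% in most replicates, limit read from the data, passing the limit was not always enough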;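 further: all wells also contain fluconazole at 8 µg/ml as a sub-toxic cotreatment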
Rin1 Abl inh – inhibitors of human Rin1-Abl protein interaction; hit rate 0.4% among 360,000; inhibition, % at 7.35 µM; TR-FRET Rin1/Abl binding, biochemical; P00519+Q13671; in the data active means inhibition above about 5%, passing the limit was not always enough
Rpn11 block – inhibitors of human proteasome Rpn11 | human 26S proteasome, Ub4-pepOG fluorescence polarization; 20S core pre-blocked with epoxomicin | inhibition, % at 20 µM | hit rate 0.59% among 360,000 | AID 588493;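 active means inhibition at 20 µM, scaled to each plate's controls, above about 33%, limit read from the data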
Target sequence (O00487 whole entry, looked up): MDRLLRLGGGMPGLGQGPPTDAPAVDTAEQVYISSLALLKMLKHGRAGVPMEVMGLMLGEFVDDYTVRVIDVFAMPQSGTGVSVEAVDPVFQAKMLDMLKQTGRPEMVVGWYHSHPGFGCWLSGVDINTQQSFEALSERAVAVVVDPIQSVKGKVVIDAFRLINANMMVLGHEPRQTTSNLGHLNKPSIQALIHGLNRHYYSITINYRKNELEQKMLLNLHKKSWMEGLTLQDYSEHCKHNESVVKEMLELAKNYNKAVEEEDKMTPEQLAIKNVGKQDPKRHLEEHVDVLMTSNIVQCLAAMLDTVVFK
caTPT1 confirm – TPT1 (C. albicans) inhibition, confirmation; recombinant caTPT1, fluorescence polarization, RNase T1 coupled; inhibition, % at 5 µM; AID 2149; hit rate 74% among 2,400; shares compounds with TPT1 inh;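 active means inhibition above the primary screen limit, the mean inhibition of all tested compounds plus 3 SD, cut at about 25% in these data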
RNase T1 counter – blocks Aspergillus oryzae RNase T1, a TPT1 counter-screen | shares compounds with TPT1 inh | RNase T1 cleavage, fluorescence polarization, 1536-well | inhibition, % at 5 µM | hit rate 83% among 2,400;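 active means inhibition above the solvent-only control well mean plus 3 SD, limit set per screening run, cut at about 23% in these data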;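 further: inhibitors block cleavage so intact labeled substrate keeps polarization high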
Target sequence (P00651 whole entry, looked up): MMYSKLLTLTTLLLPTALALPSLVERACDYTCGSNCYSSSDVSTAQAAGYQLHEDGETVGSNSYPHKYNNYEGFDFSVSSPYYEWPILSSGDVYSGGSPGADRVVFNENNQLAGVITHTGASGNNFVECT
IDE cell inh cf – cellular human IDE inhibition, confirmation | shares compounds with IDE inh | HEK cells, FAbetaB cleavage, fluorescence polarization | inhibition, % at 5.59 µM | hit rate 51% among 1,200;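 active means mean inhibition across triplicate wells above the cutoff set by the earlier primary insulin-degrading enzyme screen, cut at about 16% in these data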
HEK cytotox – HEK cell cytotoxicity, counter-screen for IDE inhibitors; shares compounds with IDE inh; HEK293 cytotoxicity, ATP luminescence; inhibition, % at 5.59 µM; hit rate 28% among 1,200; AID 449730; in the data active means inhibition above about 22%
FP fluor counter – counter-screen for IDE inhibitors: fluorescent artifacts; shares compounds with IDE inh; FP counterscreen for fluorescent artifacts, IDE probe project; IC50, µM; 30 tested, under 10 active; call rule not given here
Hits are given with their value.

Screening Nc1c(C(=O)Nc2nccs2)sc2nc(-c3cccs3)cc(C(F)(F)F)c12 returned TPT1 inh 31, IDE inh 20, IDE cell activ inactive, Calb FLC inactive, Rin1 Abl inh inactive, caTPT1 confirm 29, RNase T1 counter 41, IDE cell inh cf 16, HEK cytotox inactive and FP fluor counter inactive.
For CCOC(=O)N1CCN(CCC(=O)Nc2ccc(Br)cc2)CC1 the results were TPT1 inh inactive, IDE inh inactive, IDE cell activ inactive, Calb FLC inactive, Rin1 Abl inh inactive and Rpn11 block inactive.
For CCOc1ccc(NS(=O)(=O)c2ccc(C(=O)NCC(c3ccco3)N3CCCC3)cc2)cc1 (configuration not stated) the results were IDE inh inactive, IDE cell activ inactive, Rin1 Abl inh inactive and Rpn11 block inactive.
COc1ccc([C@@H]2CC=C(C(=O)O)[C@H](c3ccc(Cl)cc3)N2S(=O)(=O)c2ccccc2C)cc1 was read as TPT1 inh inactive, IDE inh inactive, IDE cell activ inactive, Rin1 Abl inh inactive and Rpn11 block inactive.
`O=C(CCCN1C(=O)/C(=C/c2ccccc2Cl)SC1=S)NNC(=O)c1ccncc1` gave TPT1 inh inactive, IDE inh inactive, IDE cell activ inactive, Calb FLC inactive, Rin1 Abl inh inactive and Rpn11 block inactive.
`CCCNC(=O)Cn1c(=O)/c(=C\c2ccc(-c3ccc([N+](=O)[O-])cc3)o2)s/c1=C\C(=O)C(C)(C)C` gave TPT1 inh 108.5, IDE inh 20.5, IDE cell activ inactive, Calb FLC inactive, Rin1 Abl inh inactive, caTPT1 confirm 99.0, RNase T1 counter 98.6, IDE cell inh cf 77.3 and HEK cytotox inactive.
For Cc1ccc(C(c2ccc(C)c(C)c2)C(O)C2OC(=O)C(O)C2O)cc1C (configuration not stated) the results were IDE cell activ inactive, Rin1 Abl inh inactive and Rpn11 block inactive.
COc1ccc2c(c1)C(C)(Cc1ccc(C(=O)c3ccccc3)cc1)C(=O)N2 (configuration not stated) was read as Rin1 Abl inh inactive and Rpn11 block inactive.
For COc1ccc(-c2oc3cccnc3c2-c2ccc(OC)nc2)cc1 the results were TPT1 inh inactive, IDE inh inactive, IDE cell activ inactive, Calb FLC inactive, Rin1 Abl inh inactive and Rpn11 block inactive.
CN1CCS/C1=C/C=C1\SC(=S)N(CC(=O)O)C1=O was read as TPT1 inh 168.8, IDE inh 59.8, IDE cell activ inactive, Calb FLC inactive, Rin1 Abl inh inactive, caTPT1 confirm 180.2, RNase T1 counter 166.8, IDE cell inh cf 74.6 and HEK cytotox inactive.
`CCN(CC)C(=O)c1ccc(/C=C/c2c[nH]c3ccccc23)[n+](C)c1` gave TPT1 inh 102.6, IDE inh 22.0, IDE cell activ inactive, Calb FLC inactive, Rin1 Abl inh inactive, caTPT1 confirm 109.8, RNase T1 counter 111.7, IDE cell inh cf 21.1 and HEK cytotox inactive.
`Cc1nn(C)cc1-c1cc(C(=O)O)c2ccccc2n1` gave TPT1 inh inactive, IDE inh inactive, IDE cell activ inactive, Calb FLC inactive, Rin1 Abl inh inactive and Rpn11 block inactive.
For COc1ccc(/C=C/c2ccc3c(Br)ccc(O)c3n2)cc1 the results were TPT1 inh inactive, IDE inh inactive, IDE cell activ inactive, Calb FLC inactive, Rin1 Abl inh inactive and Rpn11 block inactive.
`CC1=CC2=NC(=O)/C(=C/c3coc4ccc(Cl)cc4c3=O)C(=N)N2O1` gave TPT1 inh 78.3, IDE inh 61.8, IDE cell activ inactive, Calb FLC inactive, Rin1 Abl inh inactive, caTPT1 confirm 72.7, RNase T1 counter 77.3, IDE cell inh cf 97.0 and HEK cytotox inactive.
